The test can be described thus: qHTS profiling of the MIPE4 collection as inhibitors of Plasmodium falciparum (DD2) proliferation (Rep 2) (AID 743346). The settings on record: P. falciparum Dd2 in erythrocytes, SYBR Green DNA, 72 h; at 28.5 µM unless noted. From the text: Plasmodium falciparum is a virulent malarial parasite that kills 1-2 million people worldwide each year. Transmitted by mosquitoes, the sporozoite form of the parasite enters the blood stream to infect hepatocytes, where they become merozoites that infect red blood cells (erythrocytes). Within erythrocytes, merozoites begin a […] cycle of growth and division, after which the parasite is released to infect new red blood cells. Gametocytes, which form within erythrocytes as well, circulate in the bloodstream and are ingested by the mosquito, thereby completing the life cycle. To profile malarial isolates for differential chemical responses and to identify inhibitors of malarial growth, an assay that measures P. falciparum growth and replication within erythrocytes was employed. This assay uses a DNA binding fluorescent dye (SYBR Green) to detect parasite DNA following cell lysis. Because mature erythrocytes lack DNA, only Plasmodium-derived DNA is detected.
The SYBR Green viability assay was adapted from a method described previously (Plouffe et al., 2008). For screening 3 ul culture medium was dispensed into 1536 well black clear bottom plates (Aurora Biotechnologies) using a Multidrop Combi (Thermo Fisher Scientific Inc.), 23 nL compounds in DMSO were added by a pin tool (Kalypsys), and 5 ul of erythrocytes infected with P. falciparum (0.3% parasitemia, 2.5% hematocrit final concentration) were added. The plates were incubated at 37 C in a humidified incubator in 5% CO2 for 72 h, and 2 ul lysis buffer (20 mM Tris HCl, 10 mM EDTA, 0.16% saponin, 1.6% triton X, 10X SYBR Green I supplied as 10,000X […] by Invitrogen) was added to each well. The plates were mixed for 25 sec with gentle shaking and incubated overnight at room temperature in the dark. The following morning, fluorescence intensity at 485(14) nm excitation and 535(25) nm emission wavelengths was measured on an EnVision (Perkin Elmer) plate reader. Plate reads were normalized relative to the control inhibitor (0.29 uM artemisinin) and vehicle (DMSO) wells present on each plate and then corrected by an algorithm using vehicle-only control plates at the beginning and end of the compound plate stack.
As for `C=C(C)[C@@H]1CC[C@]2(C(=O)O)CC[C@]3(C)[C@H](CC[C@@H]4[C@@]5(C)CC[C@H](O)C(C)(C)[C@@H]5CC[C@]43C)[C@@H]12`, the parasite growth, % of control (lower = inhibition) turned out to be 97%.

For the compound `CN1C(=O)C[C@H](C(=O)N[C@@H](Cc2cnc[nH]2)C(=O)N2CCC[C@@H]2C(N)=O)NC1=O`, the parasite growth, % of control (lower = inhibition) worked out at 70.2%.

Turning to `CC(C(=O)O)c1ccc(-c2ccccc2)c(F)c1` (stereo not given), the parasite growth, % of control (lower = inhibition) is 114%.

As to `CON=C(C(=O)N[C@@H]1C(=O)N2C(C(=O)O)=C(Cn3ccc(=N)n3CCO)CS[C@H]12)c1csc(N)n1`, the parasite growth, % of control (lower = inhibition) came out at 92%.

For the compound `CC(=O)N(O)CCCP(=O)(O)O`, the parasite growth, % of control (lower = inhibition) stood at 18.1%.

In the case of `C[C@@H]1C(=O)O[C@H]2CC34[C@H]5C[C@@H](C(C)(C)C)C36[C@H](OC(=O)[C@@H]6O)O[C@@]4(C(=O)O5)[C@]21O` (stereo not given in full), the parasite growth, % of control (lower = inhibition) worked out at 91.1%.

Turning to `CCC(CC)[C@H](NC(C)=O)[C@@H]1[C@H](O)[C@@H](C(=O)O)C[C@@H]1N=C(N)N`, the parasite growth, % of control (lower = inhibition) was 112%.

Consider `COc1ccc2c3c1OC1C[C@@H](O)C=C[C@@]31CCN(C)C2` (stereo not given in full), for which the parasite growth, % of control (lower = inhibition) amounted to 65.2%.

Take `Cc1cc(O)c2c(c1)C(=O)c1cc(O)cc(O)c1C2=O`: the parasite growth, % of control (lower = inhibition) came to 66.9%.

For the compound `C[C@H](CCC(=O)O)[C@H]1CC[C@H]2[C@H]3[C@@H](CC[C@]12C)[C@@]1(C)CC[C@@H](O)C[C@H]1C[C@@H]3O`, the parasite growth, % of control (lower = inhibition) was 16.6%.

With `C[C@H](CCC(=O)O)[C@H]1CCC2C3CC[C@@H]4C[C@H](O)CC[C@]4(C)C3CC[C@@]21C` (stereo not given in full), the parasite growth, % of control (lower = inhibition) was determined as 65%.

For `CCN1C[C@H](C)n2c(c(O)c3c(=O)n(Cc4ccc(F)c(Cl)c4)nc(C(=O)NC)c32)C1=O`, the parasite growth, % of control (lower = inhibition) was found to be 45.4%.

On to `COC1CCC(N(C(=O)C2CCC(C)CC2)c2cc(C3=CCCCC3)sc2C(=O)O)CC1` (stereo not given), for which the parasite growth, % of control (lower = inhibition) amounted to 44.7%.

In the case of `CNC1[C@H](O)C(O[C@@H]2C(O)C(O[C@H]3O[C@H]([C@@H](C)NC)CC[C@H]3N)[C@@H](N)C[C@H]2N)OC[C@]1(C)O` (stereo not given in full), the parasite growth, % of control (lower = inhibition) was found to be 111%.

As for `C[C@H]1[C@H](NC(=O)C(=NOC(C)(C)C(=O)O)c2csc(N)n2)C(=O)N1S(=O)(=O)O`, the parasite growth, % of control (lower = inhibition) turned out to be 91.7%.

Take `O=C(O)C(=O)Nc1cccc(C2=NN=N[N]2)c1`: the parasite growth, % of control (lower = inhibition) came to 136%.

In the case of `O=C(O)c1ccccc1C(=O)Nc1ccc(-c2ccccc2)cc1`, the parasite growth, % of control (lower = inhibition) amounted to 82.2%.

`CC[C@H](C=C[C@@H](C)[C@H]1CC[C@H]2[C@@H]3CC=C4C[C@@H](O)CC[C@]4(C)[C@@H]3CC[C@]12C)C(C)C`: the parasite growth, % of control (lower = inhibition) turned out to be 117% [at 9.64 µM].

Take `COc1ccc2cc1Oc1ccc(cc1)C[C@H]1c3cc(c(OC)cc3CCN1C)Oc1c(OC)c(OC)cc3c1[C@H](C2)N(C)CC3`: the parasite growth, % of control (lower = inhibition) turned out to be 50.7%.

Turning to `CN1C2CCC1CC(OC(=O)C(CO)c1ccccc1)C2` (stereo not given), the parasite growth, % of control (lower = inhibition) amounted to 62.2%.

As for `CCCNC(=O)Nc1ccc(Oc2ncnc3cc(OC)c(OC)cc23)cc1Cl`, the parasite growth, % of control (lower = inhibition) came out at 30.3%.

In the case of `CC=CCC=CCCC(=O)[C@H]1O[C@@H]1C(N)=O`, the parasite growth, % of control (lower = inhibition) is 60%.

As to `CC(=O)N[C@H]1[C@@H]([C@H](O)[C@H](O)CO)OC(C(=O)O)=C[C@@H]1N=C(N)N`, the parasite growth, % of control (lower = inhibition) amounted to 142%.

With `CCOC1OC(=O)C[C@H]1NC(=O)[C@@H]1CCCN1C(=O)[C@@H](NC(=O)c1ccc(N)c(Cl)c1)C(C)(C)C` (stereo not given in full), the parasite growth, % of control (lower = inhibition) turned out to be 67.6%.

Take `CN[C@H](CC(C)C)C(=O)N[C@H]1C(=O)N[C@@H](CC(N)=O)C(=O)N[C@@H]2C(=O)N[C@H]3C(=O)N[C@H](C(=O)N[C@H](C(=O)O)c4cc(O)cc(O)c4-c4cc3ccc4O)[C@H](O)c3ccc(c(Cl)c3)Oc3cc2cc(c3O[C@@H]2O[C@H](CO)[C@@H](O)[C@H](O)[C@@H]2O[C@H]2C[C@](C)(N)[C@H](O)[C@H](C)O2)Oc2ccc(cc2Cl)[C@H]1O`: the parasite growth, % of control (lower = inhibition) worked out at 150%.

With `C=C1C[C@@]2(O)O[C@@]3(C[C@H]2C(C)C)[C@H](C)CC[C@H]13`, the parasite growth, % of control (lower = inhibition) came to 48.2%.

Turning to `Cc1ncc(C[n+]2csc(CCO)c2C)c(=O)[nH]1`, the parasite growth, % of control (lower = inhibition) came out at 113%.

Turning to `CC1(C)CC(O)CC(C)(C)N1[O]`, the parasite growth, % of control (lower = inhibition) was determined as 73%.

Regarding `O=C(C[C@@H]1NCCC[C@@H]1O)Cn1cnc2ccccc2c1=O`, the parasite growth, % of control (lower = inhibition) came out at 22.5%.

For the compound `CC(=O)[C@H]1CC[C@H]2[C@@H]3CCC4=CC(=O)CC[C@]4(C)[C@H]3CC[C@]12C`, the parasite growth, % of control (lower = inhibition) was 30.4%.

As for `NC(=O)c1cccc(-c2cccc(OC(=O)NC3CCCCC3)c2)c1`, the parasite growth, % of control (lower = inhibition) came to 37.9%.

Turning to `Cc1cn([C@@H]2C[C@@H](O)[C@H](CO)O2)c(=O)[nH]c1=O`, the parasite growth, % of control (lower = inhibition) is 94.9%.

For `CN1[C@H]2CC(OC(=O)[C@@H](CO)c3ccccc3)C[C@H]1[C@H]1O[C@H]12` (stereo not given in full), the parasite growth, % of control (lower = inhibition) turned out to be 72.3%.

Take `C[N+](C)([O-])CCNc1ccc(NCC[N+](C)(C)[O-])c2c1C(=O)c1c(O)ccc(O)c1C2=O`: the parasite growth, % of control (lower = inhibition) was determined as 41.1%.

Take `c1coc(CNc2ncnc3nc[nH]c23)c1`: the parasite growth, % of control (lower = inhibition) stood at 80%.

Regarding `O=C1c2cccc(O)c2C(=O)c2c(O)cc(CO)cc21`, the parasite growth, % of control (lower = inhibition) was found to be 97.1%.

Take `OC[C@H]1OC(O)C[C@@H](O)[C@H]1O` (stereo not given in full): the parasite growth, % of control (lower = inhibition) was 96%.

For the compound `NC1=N[C@H]2[C@H](CS[C@H]2CCCCC(=O)O)N1`, the parasite growth, % of control (lower = inhibition) came out at 82% [at 9.64 µM].

As to `CC(N[C@H]1CCCC[C@H]1NC(=O)c1ccc(Cl)cc1)c1cccc2ccccc12` (stereo not given in full), the parasite growth, % of control (lower = inhibition) stood at 64%.

In the case of `O=C1CC[C@@]2(O)[C@H]3Cc4ccc(O)c5c4C2(CCN3CC2CC2)[C@H]1O5`, the parasite growth, % of control (lower = inhibition) is 59.1%.

For the origin of these results see PubChem BioAssay (NCATS).
